The source of these data is PubChem BioAssay (NCI).

“And” between values parts separate entries of the source, which are not always exact repeats. Identical values can stand only once. Compounds without any hit were thinned out: in the full panel of roughly 83,000, 20% have a hit.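 Method: cells in 96-well plates; compound added at one concentration; 48 h incubation; percent growth measured; values under 10 scored active.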 The source made the active and inactive calls.

In this test the test system is MDA-MB-468 breast. The test is described as follows: NCI-60 one-dose screen, 48 h (100 = growth as untreated, 0 = no growth, -100 = all killed). Particulars: 10 µM unless noted.
With `CCc1ccc(NC(=O)N[C@@H](Cc2cccc(F)c2)C(=O)N[C@@H]2C(=O)N3CCC[C@H]3C(=O)N3CCCC[C@H]3C(=O)N[C@@H](C)C(=O)N3C[C@H](C)C[C@H]3C(=O)O[C@H]2C)c(F)c1`, the growth is -18.2% (active).

For the compound `COc1cccc(/C=C2\SC(N3CCN(c4ccccn4)CC3)=NC2=O)c1`, the growth was 101% (inactive).

As to `COc1cc2oc(-c3cccc(NC(=O)[C@@H](N)C(C)C)c3)cc(=O)c2c(OC)c1OC`, the growth was 99.5% (inactive).

Consider `COc1cccc2cc(-c3cc4ccccc4[nH]3)/c(=N/C(=S)Nc3ccccc3)oc12`, for which the growth was 79.1% (inactive).

Regarding `C=C1C(=O)O[C@H]2[C@H]1CC/C(COC(=O)NCc1nc3ccccc3[nH]1)=C\CC[C@@]1(C)O[C@@H]21`, the growth was 43.7% (inactive).

Take `COc1ccc2nc3cc(Cl)ccc3c(N3CCN(c4ccnc(N5CCOCC5)n4)CC3)c2c1`: the growth was -54.8% (active).

Consider `CC(c1ccccc1)N1C(=O)CSC1=S` (stereo not drawn), for which the growth was -5.47% (active).

Regarding `CCN(CC)c1ccc(/C=N/NC(=O)c2ccc(S(C)(=O)=O)cc2)c(O)c1`, the growth is 1.2% (active).

With `COc1ccccc1-n1c(-c2cc(O)ccc2C)cn2c3c(=O)[nH]c(=O)n(C)c3nc12`, the growth is 92.3% (inactive).

Regarding `Nc1nc(=S)c2[nH]cnc2[nH]1`, the growth is -13.1% (active).

Regarding `Cc1nc(C)c(-c2nn3c(-c4cccc(F)c4)nnc3s2)s1`, the growth is 89.5% (inactive).

In the case of `CCCCCCCCCCCCN1CCCC(C)C1` (stereo not drawn), the growth was 68.4% (inactive).

`O=C(Nc1ccc(-n2ccc3c(NC(=O)c4ccccc4)ncnc32)cc1)Nc1ccc(Cl)c(Cl)c1`: the growth is -36.7% (active).

In the case of `CC(C)(N)CO[C@H]1C[C@H]2CC[C@@]1(C)C2(C)C`, the growth is 84% (inactive).

With `Cc1ccc(C(C)C)c(OCC(=O)O)c1`, the growth was 98.9% (inactive).

Regarding `Nc1ccc(/C=N/Nc2ccnc3c(N)cccc23)c2cccnc12`, the growth is -38.4% (active).

As to `COc1ccc(C(=S)N2CCN(c3cccc(C)c3)CC2)cc1OC`, the growth was 66.3% (inactive).

As to `COc1cnc2c(c1)C(=O)c1c-2n(CCCN2CCN(C)CC2)c(=O)c2cc([N+](=O)[O-])ccc12`, the growth is -57.9% (active).

Take `O=C(/C=C(O)/C=C/c1cccc2[nH]ccc12)/C=C/c1cccc2[nH]ccc12`: the growth is 67.8% (inactive).

Regarding `COc1ccc(/C=C/c2nc(N3CCOCC3)c3nc(Cl)c(Cl)cc3n2)cc1OC`, the growth is 101% (inactive).

Consider `Nc1c(C(=O)Nc2ccccc2)sc2nc3c(cc12)CCCCCC3`, for which the growth was -25% (active).

On to `C[C@H]1[C@H](C)CC[C@]2(C(=O)N3CCN(C)CC3)CC[C@]3(C)C(=CC[C@@H]4[C@@]5(C)C/C(=C/c6ccco6)C(=O)C(C)(C)[C@@H]5CC[C@]43C)[C@H]12`, for which the growth is 19.2% [100 µM] (inactive).

As to `COc1ccc(-c2csc(NC(=O)CSc3nc(C)cc(=O)[nH]3)n2)cc1`, the growth was 118% (inactive).

On to `COc1cccc(Nc2nccc(Nc3ccc4[nH]ncc4c3)n2)c1`, for which the growth is -45.5% (active).

In the case of `CC1(C)CC[C@]2(C(=O)NCC#CCN3CCOCC3)CC[C@]3(C)C(=CC[C@@H]4[C@@]5(C)Cc6c([nH]c7ccccc67)C(C)(C)[C@@H]5CC[C@]43C)[C@@H]2C1`, the growth was 90.8% (inactive).

Turning to `O=C(N/N=c1/ccoc2cccnc12)N1CCN(c2ncccn2)CC1`, the growth is 2.98% (active).

For the compound `CO/N=C/C=C\C(=O)N/C=C/C[C@H]1/C=C/[C@H](O)/C=C\C=C\c2cccc(O)c2C(=O)O1`, the growth is 59.1% (inactive) and 46.3% (inactive).

For `COc1cc(C(=O)c2ccc3c(c2)OCO3)cc(OC)c1OC`, the growth is 9.88% (active) and -4.92% (active).

Turning to `C#CCNC(=O)[C@H](CC)[C@H]1CC[C@H](C)[C@H]([C@@H](C)[C@H](O)[C@H](C)C(=O)[C@H](CC)C2O[C@]3(C=CC(=O)[C@]4(CC[C@@](C)([C@H]5CC[C@](O)(CC)[C@H](C)O5)O4)O3)[C@H](C)C[C@@H]2C)O1` (stereo partly drawn), the growth was 9.34% (active).

Regarding `CCc1c2c(nc3ccc(OCc4ccc(B(O)O)cc4)cc13)-c1cc3c(c(=O)n1C2)COC(=O)[C@]3(O)CC`, the growth was -48.4% (active).

In the case of `c1ccc2cc(C[n+]3ccn(Cc4ccc5ccccc5n4)c3)ccc2c1`, the growth is -26.3% (active) and -3.7% (active).

On to `COc1ccc(/C=C2\CN(C(=O)C(Cl)Cl)C/C(=C\c3ccc(OC)c(OC)c3)C2=O)cc1OC`, for which the growth was -14.2% (active).

For `C[n+]1c(/C=C/c2c(O)ccc3ccccc23)ccc2ccccc21`, the growth was -16.1% (active).
